Source: PubChem BioAssay AID1578 (Sanford-Burnham Center for Chemical Genomics, 2009)
The whole screen tested about 290,000 compounds, of which about 3,000 (1%) were called active. The sample holds actives, similar compounds and a random draw of the others, so the mix is not that of the screen. No stated cut-off is given here; in the data, active means inhibition mostly above about 36% (no sharp cut-off); inactive means mostly below about 34%.

Experiment: NOD1 signaling inhibitors, primary screen, cell-based, luminescence, uHTS (AID 1578);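 further: HEK-293T reporter cells stimulated with the NOD1 agonist gamma-tri-DAP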
Details: NOD1-driven NF-kB luciferase reporter cells, at 4 µM, stronger effect = higher value

inhibition, active:
O=C(CSc1nnnn1-c1ccc2c(c1)OCCO2)Nc1nc2c(s1)CCCC2 58.5%
Cc1cccc(NC(=O)CCCN2C(=O)C(c3ccccc3)Oc3cccnc32)c1C (stereo not drawn) 42.2%
COC(=O)c1sc(N2CCN(c3ccc(Cl)cc3)CC2)nc1N 66.9%
O=C(C1=NNCC1c1ccc(Cl)cc1)C1CO1 (stereo not drawn) 88.4%
Clc1ccc(-c2nnc(C3CCCCC3)o2)cc1 70.8%
Cc1ccc(-c2nc(-c3ccccn3)no2)cc1 89.5%
O=C(O)c1cccc(Nc2ccnc(Nc3cccc(C(=O)O)c3)n2)c1 38.5%
COc1ccc2c(c1)sc1nc(-c3ccccc3)cn12 34.4%
Cc1ccc(C(=O)CSc2nc(-c3ccccc3)cc(=O)[nH]2)cc1 64.8%
O=C(O)c1cccc(-c2nc3ccccc3[nH]2)c1 61.9%
CN(C(=O)COc1ccccc1)c1nnc(C23CC4CC(CC(C4)C2)C3)s1 104%
O=c1cc(C(Cl)(Cl)Cl)oc2c1ccc1ccccc12 82.3%
COc1ccc(C(=O)/C(C#N)=N/Nc2ccc([N+](=O)[O-])cc2)cc1 82.5%
Cc1cc(O)c(C(=O)/C=C/c2ccc(Cl)cc2)c(=O)o1 46.1%
O=C(O)/C(=C\c1ccccc1OC(F)F)Sc1nnc(-c2ccc(F)cc2)o1 32.5%
O=c1c2ccccc2cnn1-c1nc2ccccc2[nH]1 99.7%
N#Cc1c(C(F)(F)F)cc(-c2ccc(Cl)cc2)[nH]c1=O 54.2%

inhibition, inactive:
Cc1ccc(O)c(C(=O)c2cc(C#N)c(=O)n(Cc3ccccc3)c2)c1 -10.3%
COc1ccc2[nH]c(=O)c(CNc3ccccc3C)cc2c1 -10.6%
O=C(Nc1cc(S(=O)(=O)N2CCOCC2)ccc1N1CCOCC1)C1CCCO1 (stereo not drawn) -32.9%
Cc1cccc(/C=C/C(=O)c2ccc(NC3=NCCCS3)cc2)c1 32.1%
Cc1cc(C)nc(N(C#N)Cc2ccccc2C)n1 -6.3%
O=C(Nc1ccccc1)Nc1cc([N+](=O)[O-])ccc1F -17.9%
CC(=O)CSc1ncnc2sc3c(c12)CCC3 13.2%
Cc1ccc(CSc2nnc3ccc(-c4ccncc4)nn23)cc1 -23.9%
Nc1nc2ccccc2n1C(=O)c1ccccc1 -26.6%
CC(=O)c1ccc(NC(=O)c2cnsn2)cc1 44.1%
COc1ccc(Cn2cc3c(-c4ccc(F)cc4)nnc-3c3cc(OC)c(OC)cc32)cc1 10.1%
O=C(COC(=O)CCC(=O)c1ccc(F)cc1)Nc1ccc(N2CCOCC2)cc1 -6.3%
O=C(CSc1nnc(-c2ccccc2)n1-c1ccccc1)c1cccs1 -1.9%
CCOC(=O)Cn1nc(C)c(NC(=O)COc2ccc([N+](=O)[O-])cc2)c1C -8.3%
CCN1C(=O)/C(=C/c2nc3ccccc3c(=O)[nH]2)c2ccccc21 21.1%
Cc1cc(=O)n(C)c2ccc(S(=O)(=O)N3CCOCC3)cc12 -9%
COc1cc(Cl)c(C)cc1NC(=O)c1ccc(NS(=O)(=O)c2ccc(F)c(F)c2)cc1 14.5%
N#CC(c1ccc(Cl)cc1)c1ccc2c(C(F)(F)F)cc(C(F)(F)F)nc2n1 (stereo not drawn) 39.5%
O=S(=O)(c1ccc(F)c(F)c1F)N1CCN(C(=S)NC2CC3CCC2C3)CC1 (stereo not drawn) -22.5%
Cc1ccc(NC(=S)NNc2ncc(C(F)(F)F)cc2Cl)cc1 36.4%
N#CC1(c2ccccc2)CCCN1C(=O)c1ccc(Br)cc1 (stereo not drawn) -11.6%
Oc1[nH]c2ccccc2c1N=Nc1cccc(Cl)c1 -10.3%
COc1ccc(/C=N/Nc2nncn2N)cc1Br -19.1%
CC(c1ccco1)N(C(=O)C12CC3(C)CC(C)(CC(C)(C3)C1)C2)c1ccccn1 (stereo not drawn) -2%
CC(C)(C)n1nc2c(c1NC(=O)c1cc(Cl)ccc1[N+](=O)[O-])CS(=O)(=O)C2 19.5%
Cc1noc2ncnc(N3CCN(c4ccc(F)cc4)CC3)c12 -41.6%
CC1CC(NC(=O)c2cnc3n(c2=O)CCS3)CC(C)(C)C1 (stereo not drawn) -9%
COc1ccc(N2CCN(C(=O)C(C)(C)Oc3ccc(Cl)cc3)CC2)cc1 -14.6%
CCCn1nnnc1SCC(=O)N1CCCc2ccccc21 -20%
COc1ccccc1N1CCN(/N=C/c2cc(Br)ccc2F)CC1 -42.6%
COc1ccccc1C(=O)NCCC(=O)NCCOc1ccccc1 7.7%
Oc1c(N=Nc2ccc(F)cc2)ccc2ccccc12 -69.9%
COC(=O)c1cccc(NC(=O)CCSc2ccc(Cl)cc2)c1C -10.1%
O=C(OCCC1Oc2cccnc2NC1=O)c1ccc(Cl)cc1 (stereo not drawn) -29.2%
CC(=O)Nc1ccc2sc(C)nc2c1 -14.2%
O=C(/C=C/c1ccc(OC(F)F)cc1)Nc1cccc(S(=O)(=O)N2CCOCC2)c1 -23.1%
O=C(C1CCN(c2ccc(N3CCOCC3)nn2)CC1)N1CCN(c2ccc(F)cc2)CC1 -18.2%
Cc1nnc(Nc2ccc(Cl)cc2)n(N)c1=O -7%
Cc1ccc(C(=O)CSc2nc(C)cc(=O)[nH]2)cc1 -3.4%
CC(=O)c1cnc(Oc2cc(Cl)ccc2Cl)nc1C -14.2%
c1ccc(-c2ccccn2)nc1 -28.9%
CC1(c2ccccc2)CC(C)(C)N(C(=O)c2cc([N+](=O)[O-])cc([N+](=O)[O-])c2)c2ccccc21 (stereo not drawn) -2.3%
CCOC(=O)c1ccc(N2C(=O)CC(C)(CC)CC2=O)cc1 -5%
Cc1ccccc1C(=O)Nc1cc(-c2cc(C(C)(C)C)oc2C)nn1C -3.8%
COC(=O)c1c(N2C(=O)Nc3ccccc3N2O)sc(C)c1C -21.8%
CS(=O)(=O)N(CC(=O)NCC1CCCO1)c1cccc([N+](=O)[O-])c1 (stereo not drawn) -15%
CCN(c1ccccc1)S(=O)(=O)c1cccc(C(=O)N2CCN(S(=O)(=O)c3ccccc3)CC2)c1 -20.1%
O=C(CS(=O)(=O)c1cn(CC(=O)N2CCCC2)c2ccccc12)Nc1ccccc1 -8.1%
COc1ccc(C(=O)n2c(N)nc3ccccc32)cc1OC -61.2%
CCc1ccc(/C=C(\Cl)c2nc3cc(Cl)ccc3c(=O)[nH]2)cc1 -10.4%
Cc1ccc2sc(N(CCN(C)C)C(=O)c3ccc(S(=O)(=O)N4CC(C)OC(C)C4)cc3)nc2c1C (stereo not drawn) -6.4%
Cc1ccc(CNC(=O)C2CCN(c3nn4c(=O)cc(C)nc4s3)CC2)cc1 -23.9%
Cc1c(CNCc2cccs2)c(C(=O)O)c(C)n1Cc1ccccc1 8.7%
Cc1cc(S(=O)(=O)Nc2ccc3c(c2)n(C)c(=O)n3C)ccc1F 0.4%
CCN1CCN(CCCNC(=O)C2c3ccccc3C(=O)N(C)C2c2ccc(OC)cc2)CC1 (stereo not drawn) -21.6%
COc1ccc(/C=N/Nc2ccccc2C(=O)O)cc1Cn1cc([N+](=O)[O-])cn1 -11.8%
CC(C)(C)C(=O)COC(=O)c1cc2ccccc2cc1O -26.6%
CC(=O)Nc1ccc(NC(=O)c2ccc(CN3CCc4ccccc4C3)cc2)cc1 21.2%
c1ccc(Sc2cccc3ccccc23)c(CNC2=NCCN2)c1 -31.1%
Cc1ccc(C(C(=O)NC2CCCCC2)N(Cc2ccccc2)C(=O)Cc2c[nH]c3ccccc23)o1 (stereo not drawn) -26.2%
Cc1cc(CN(C)C(=O)c2cc(COc3ccc4ncccc4c3)on2)on1 13.2%
Cc1nn(C)cc1CN1CCC(n2nccc2NC(=O)CCCc2ccccc2)CC1 -26.7%
CSCCOC(=O)C1=C(C)NC(=O)NC1c1ccc2c(c1)OCO2 (stereo not drawn) -24.6%
COc1cccc(C(=O)NCCCNC(=O)c2ccco2)c1 9.1%
Cc1ccccc1C(=O)NC(=S)N(CCO)Cc1ccccc1 -10.6%
O=C(COc1ccccc1)Nc1ccc(Cl)c(-c2nc3ncccc3o2)c1 -25.6%
Cc1ccc(-n2nc3c(=O)n(CC(=O)NCc4ccccn4)nc(C)c3c2C)cc1 -3.4%
COC(=O)NC(NS(=O)(=O)c1ccccc1)(C(=O)OC)C(F)(F)F (stereo not drawn) -0.4%
COc1ccc(NC(=S)N2CCC(NC(=O)c3ccc(F)cc3)CC2)cc1 -29%
C#Cc1ccc([C@@H]2C=C(C(=O)N3CCN(Cc4ccc5c(c4)OCO5)CC3)O[C@H](OCCCCO)C2)cc1 -5.3%
O=C1Cc2ccccc2C(=O)N1c1ccc(F)cc1Cl -16.4%
CCN(CC)S(=O)(=O)c1ccc(NS(=O)(=O)c2ccc3oc(=O)[nH]c3c2)cc1 22.1%
CCN1CCSc2ccc(C(=O)Nc3ccc(NC(C)=O)cc3)cc21 4%
COc1ccc(OCC(=O)NCCCn2ccnc2)cc1 9.1%
O=C(NCCN1C(=O)S/C(=C\c2ccc(F)cc2)C1=O)c1cccc(S(=O)(=O)N2CCOCC2)c1 21.8%
Cc1cccc(N2CCN(C(=O)NC3CCCCC3)CC2)c1C -19.6%
COc1ccc(CCNC2CC(=O)N(C3CCCCC3)C2=O)cc1OC (stereo not drawn) -7.3%
Oc1ccc(Br)cc1-c1cc(-c2ccccc2)n[nH]1 -13.2%
CC1CCCN(c2nc3ccccc3nc2C(C#N)S(=O)(=O)c2cccs2)C1 (stereo not drawn) 13.4%
Cc1cc(N2CC(C(=O)Nc3nccs3)CC2=O)ccc1C(C)C (stereo not drawn) -22.4%
O=C(/C=C/c1ccccc1)Nc1cc(C(=O)O)cc(C(=O)O)c1 -46.3%
